# Data as given in PubChem BioAssay (NCATS).
# Where “and” joins values, the source holds several entries; their conditions need not be identical. Equal entries are not always repeated. Results filed as inconclusive are left out. A call without a number means that no potency is given here. A number with no mark means an inactive call. Calls of active or inactive are those of the source. Calls follow the shape of the dose curve; as a rule, active = well fitted curve in the direction sought with a large enough effect; inconclusive = small, poorly fitted or top-dose-only effect, or another doubt; inactive = no such curve, though single readings can be large; an effect the other way counts as inactive or inconclusive.
# Assays:
# [1] = molecular target: Cellular tumor antigen p53 (Homo sapiens) (UniProt P04637); test: Primary qHTS for small molecule compounds that upregulate eGFP-tagged delta133p53alpha (in N-terminal) cells. (AID 2060322); conditions: NCI-H358 eGFP-delta133p53alpha fluorescence, 24 h; activation: hits give high values; also: nearly all actives have a fitted effect of over 75% in size; also: potency is read from the fitted curve at half-maximal effect; as to activation: series mostly up to about 56 µM
# Procedure, shortened: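 NCI-H358 cells pre-induced 24 h with 10 ng/ml doxycycline to express N-terminal eGFP-delta133p53alpha, then dosed 24 h at 37C without doxycycline; fixed, Hoechst-stained, GFP intensity by laser scanning cytometry, normalized to DMSO (0%) and 57.5 uM 5-azacytidine (100%).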
# [2] = molecular target: Aldehyde dehydrogenase, mitochondrial (Homo sapiens) (UniProt P05091); test: qHTS for Inhibitors of the Aldehyde Dehydrogenase Family (ALDH2) Primary screen (AID 2061308); also: nearly all actives have a fitted effect of over 55% in size
# [3] = molecular target: Retinaldehyde dehydrogenase 3 (Homo sapiens) (UniProt P47895); test: qHTS for Inhibitors of the Aldehyde Dehydrogenase Family (ALDH1A3) Validation screen (AID 2061312); also: nearly all actives have a fitted effect of over 45% in size; also: potency is read from the fitted curve at half-maximal effect
# [4] = molecular target: Retinaldehyde dehydrogenase 3 (Homo sapiens) (UniProt P47895); test: qHTS for Inhibitors of the Aldehyde Dehydrogenase Family (ALDH1A3) Primary screen (AID 2061315)
# [5] = BET inhibitor-based combinations targeting novel dependencies in MECOM-rearranged (r) AML: SET-2 cell line (AID 2202231); conditions: SET-2 AML cells viability, CellTiter-Glo luminescence, 48 h; viability: hits give low values, concentration not given here; also: nearly all actives have a fitted effect of over 35% in size; also: potency is read from the fitted curve at half-maximal effect
# Procedure, shortened: (§1)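 A 48 hr incubation preceded viability reading by CellTiter-Glo, with 15 min room-temperature development. Dose series had 11 points; normalization used DMSO and empty wells; AUC was computed and mean-centered per line as Z-AUC.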
# [6] = BET inhibitor-based combinations targeting novel dependencies in MECOM-rearranged (r) AML: OCI-AML3 cell line (AID 2202232); conditions: Potency: OCI-AML3 viability; also: nearly all actives have a fitted effect of over 35% in size; also: potency is read from the fitted curve at half-maximal effect
# Procedure, shortened: as §1
# [7] = BET inhibitor-based combinations targeting novel dependencies in MECOM-rearranged (r) AML: MV-4-11 cell line (AID 2202233); also: nearly all actives have a fitted effect of over 45% in size; also: potency is read from the fitted curve at half-maximal effect
# Procedure, shortened: (§2)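 Each compound is tested in an 11-point concentration series against 500 seeded cells/well for 48 hr. The luminescent viability signal is normalized to DMSO and blank wells, then reduced to AUC and a cell-line-centred Z-AUC.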
# [8] = BET inhibitor-based combinations targeting novel dependencies in MECOM-rearranged (r) AML: HNT-34 cell line (AID 2202234); also: nearly all actives have a fitted effect of over 35% in size; also: potency is read from the fitted curve at half-maximal effect
# Procedure, shortened: as §2
# [9] = BET inhibitor-based combinations targeting novel dependencies in MECOM-rearranged (r) AML: UCSD-AML1 cell line (AID 2202235); also: nearly all actives have a fitted effect of over 40% in size; also: potency is read from the fitted curve at half-maximal effect
# Procedure, shortened: as §2
# [10] = BET inhibitor-based combinations targeting novel dependencies in MECOM-rearranged (r) AML: AML-191 cell line (AID 2202236; also: nearly all actives have a fitted effect of over 35% in size; also: potency is read from the fitted curve at half-maximal effect)
# Procedure, shortened: as §1
# [11] = BET inhibitor-based combinations targeting novel dependencies in MECOM-rearranged (r) AML: AML-194 cell line (AID 2202237; also: nearly all actives have a fitted effect of over 40% in size; also: potency is read from the fitted curve at half-maximal effect)
# Procedure, shortened: as §1
# Sequence of Cellular tumor antigen p53 (Homo sapiens) (P04637 whole entry, looked up): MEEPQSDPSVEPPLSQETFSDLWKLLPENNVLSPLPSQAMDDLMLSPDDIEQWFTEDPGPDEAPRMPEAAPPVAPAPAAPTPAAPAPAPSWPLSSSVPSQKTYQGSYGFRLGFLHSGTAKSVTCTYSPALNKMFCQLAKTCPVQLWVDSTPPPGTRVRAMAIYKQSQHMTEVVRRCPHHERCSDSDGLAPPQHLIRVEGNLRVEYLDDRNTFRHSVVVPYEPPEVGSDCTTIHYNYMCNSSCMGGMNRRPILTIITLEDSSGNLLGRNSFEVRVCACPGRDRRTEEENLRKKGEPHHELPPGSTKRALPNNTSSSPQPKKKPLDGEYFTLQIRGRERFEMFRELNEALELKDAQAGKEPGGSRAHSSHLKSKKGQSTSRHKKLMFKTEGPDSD
compound,measurement,setting,value
O=C(c1ccccn1)c1cnn2c(-c3ccncc3)ccnc12,activation,[1],-7.16%
same,Potency,[2],inactive
same,Potency,[3],inactive
same,Potency,[4],inactive
COc1cc(Nc2nc3c(s2)CCCC3c2ccccc2)ccc1-n1cnc(C)c1 (centres undefined),activation,[1],-18.6%
same,"activity change, negative = inhibition",[2],1.32% [at 11.2 µM]
same,"activity change, negative = inhibition",[3],6.59% [at 20.1 µM]
same,"activity change, negative = inhibition",[4],0.24% [at 11.2 µM]
Cc1cccc2c1NC(=O)C2(c1ccc(O)cc1)c1ccc(O)cc1,Potency,[1],213 nM (active)
same,Potency,[2],inactive
same,Potency,[3],inactive
same,Potency,[4],inactive
COc1cc2ncnc(Oc3ccc(CC(=O)Nc4cnn(C(C)C)c4)cc3)c2cc1OC,activation,[1],4.77%
same,Potency,[2],inactive
same,Potency,[3],inactive
same,Potency,[4],inactive
CS(=O)(=O)c1ccccc1N1CCN(c2nc3c(c(=O)[nH]2)CSCC3)CC1,activation,[1],11.5%
same,Potency,[2],inactive
same,Potency,[3],inactive
same,Potency,[4],inactive
CCC1(O)CC2c3cc(OC)c(OC)cc3CCN2CC1CC(C)C (centres undefined),activation,[1],3.82%
same,Potency,[2],inactive
same,Potency,[3],inactive
same,Potency,[4],inactive
O=C(NCCCN1CCOCC1)c1cnn2c(-c3ccccc3)cc(-c3ccccc3)nc12,activation,[1],-6.68%
same,Potency,[2],inactive
same,Potency,[3],inactive
same,Potency,[4],inactive
C=C1CCN([C@H](C)[C@](O)(Cn2cncn2)c2ccc(F)cc2F)CC1,activation,[1],-19.1%
same,Potency,[2],inactive
same,Potency,[3],inactive
same,Potency,[4],inactive
CCN(CC)Cc1ccc(C(=O)N(CCc2ccccc2OC)[C@@H]2CCNC2)cc1,activation,[1],3.34%
same,Potency,[2],inactive
same,Potency,[3],inactive
same,Potency,[4],inactive
COC(=O)c1ccc2c(c1)[nH]c1ncnc(NCCCN3CCCCC3)c12,activation,[1],0.477%
same,Potency,[2],inactive
same,Potency,[3],31.6 µM (active)
same,Potency,[4],inactive
CCCCc1nc(Cl)c(CO)n1Cc1ccc(-c2ccccc2-c2nnn[nH]2)cc1,activation,[1],-18.1%
same,Potency,[2],inactive
same,Potency,[3],inactive
same,Potency,[4],inactive
COc1cc2c(cc1-c1c(C)noc1C)ncc1[nH]c(=O)n([C@H](C)c3ccccn3)c12,activation,[1],5.5% and 9.55% and -13.4%
same,Potency,[2],inactive
same,Potency,[3],inactive
same,Potency,[4],inactive
same,Potency,[5],1320 nM (active)
same,Potency,[6],468 nM (active)
same,Potency,[7],417 nM (active)
O=C(NCCN1CCC(n2c(=O)[nH]c3ccccc32)CC1)c1ccc2ccccc2c1,activation,[1],-1.43%
same,Potency,[2],inactive
same,Potency,[3],inactive
same,Potency,[4],inactive
O=C(NCc1ccccc1)c1ccc2c(=O)n(-c3cccc(C(F)(F)F)c3)c(=S)[nH]c2c1,activation,[1],-9.55%
same,Potency,[2],inactive
same,Potency,[3],inactive
same,Potency,[4],inactive
CCc1cnc(N2CCC(c3nc(COc4ccc(-n5cnnn5)cc4)cs3)CC2)nc1,activation,[1],2.86%
same,Potency,[2],inactive
same,Potency,[3],inactive
same,Potency,[4],inactive
C[C@H](Nc1cc2c(-c3ccc4c(c3)OCO4)noc2cn1)c1ccccc1,activation,[1],4.77%
same,Potency,[2],inactive
same,Potency,[3],inactive
same,Potency,[4],inactive
O=C(c1c2ccccc2cc2ccccc12)N1CCC(N2CCC[C@@H](C(=O)N3CCOCC3)C2)CC1,activation,[1],-1.91%
same,Potency,[2],inactive
same,Potency,[3],inactive
same,Potency,[4],inactive
COc1cc(CCc2cc(NC(=O)c3ccc(N4CC(C)NC(C)C4)cc3)n[nH]2)cc(OC)c1 (centres undefined),activation,[1],3.34%
same,Potency,[2],inactive
same,Potency,[3],inactive
same,Potency,[4],inactive
O=C(Nc1cccnn1)N1CCN(c2nccc(-c3ccc(F)c(F)c3)n2)CC1,activation,[1],0.477%
same,Potency,[2],inactive
same,Potency,[3],inactive
same,Potency,[4],inactive
CC(C)n1c(=O)c(C(=O)NC2CC3CCC(C2)N3C[C@@H](O)CN(C)S(C)(=O)=O)cc2ccccc21 (some centres undefined),activation,[1],-10.5%
same,Potency,[2],inactive
same,Potency,[3],inactive
same,Potency,[4],inactive
COc1cc2nc(C3CC3)nc(N3CCN(c4ccccc4OC)CC3)c2cc1OC,Potency,[1],16900 nM (active)
same,Potency,[2],inactive
same,Potency,[3],inactive
same,Potency,[4],inactive
CC(C)OC(=O)C1=CN(C(=O)c2ccc(F)c(F)c2)CC(C)(C)c2c1[nH]c1ccccc21,activation,[1],-3.85% and 0.955%
same,Potency,[2],inactive
same,Potency,[3],inactive
same,Potency,[4],inactive
same,viability,[5],109%
same,Potency,[6],inactive
same,Potency,[7],inactive
same,Potency,[8],inactive
same,Potency,[9],inactive
CC[C@@H](C)Nc1cc(C(=O)NC2CC3CC[C@@H](C2)N3c2ccc(C(=O)C3CC3)cn2)c(C)cc1C(N)=O (some centres undefined),activation,[1],20.5%
same,Potency,[2],inactive
same,Potency,[3],inactive
same,Potency,[4],inactive
same,Potency,[5],132 nM (active)
same,Potency,[6],66.1 nM (active)
same,Potency,[7],41.7 nM (active)
same,Potency,[8],105 nM (active)
same,Potency,[9],132 nM (active)
same,Potency,[10],118 nM (active)
same,Potency,[11],105 nM (active)
COc1cc2c(cc1OC)CN(CCc1ccc(NC(=O)c3cccc4c(=O)c5cccc(OC)c5[nH]c34)cc1)CC2,activation,[1],-17.9%
same,Potency,[2],inactive
same,Potency,[3],inactive
same,Potency,[4],inactive
same,viability,[5],111%
same,Potency,[6],inactive
same,Potency,[7],inactive
same,Potency,[8],inactive
same,Potency,[9],inactive
same,Potency,[10],inactive
same,Potency,[11],inactive
c1cc(Nc2cc(C3CC3)[nH]n2)nc(Nc2ccc3nc[nH]c3c2)n1,Potency,[1],849 nM (active)
same,Potency,[2],inactive
same,Potency,[3],inactive
same,Potency,[4],inactive
same,Potency,[5],662 nM (active)
same,Potency,[6],263 nM (active)
same,Potency,[7],52.5 nM (active)
same,Potency,[8],263 nM (active)
same,Potency,[10],235 nM (active)
same,Potency,[11],372 nM (active)
COc1ccc2c(OCc3nnc4ccc(-c5ccccc5)nn34)ccnc2c1,activation,[1],-0.776% and -8.11%
same,Potency,[2],inactive
same,Potency,[3],inactive
same,Potency,[4],inactive
same,viability,[5],116%
same,Potency,[6],inactive
same,Potency,[7],inactive
same,Potency,[8],inactive
same,Potency,[9],inactive
same,Potency,[10],inactive
same,Potency,[11],inactive
